Compound activity: PubChem BioAssay, University of Kansas High Throughput Screening Laboratory
mHTT CaM bind: disrupts binding of mutant huntingtin to calmodulin. hit rate 3.6% among 190,000. AlphaScreen His-mHTT/GST-CaM binding, luminescence. inhibition, % at 15 µM;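 further: 0% = both proteins with DMSO and 100% = one protein alone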
Pf apPOL inh: Pf-apPOL DNA polymerase inhibition; inhibition, % at 10 µM; hit rate 0.25% among 210,000; AID 1794808; Recombinant Pf-apPOL, molecular beacon fluorescence, 1.5 h
Numbers without * were called inactive; nt = not tested or not shown; + = active, no number; ! = not confirmed by another sample. In the library only some 3.6% were active in any assay of this set; here they are far more common. No stated cut-off is given here; in the data, active means inhibition above about 50%; inactive means the rest.

SMILES | mHTT CaM bind | Pf apPOL inh
COc1ccccc1N1CCN(Cc2cc([N+](=O)[O-])c(O)c3ncccc23)CC1 | 100* | 2
COc1ccccc1[C@H]1C(c2ccccc2)=NN(c2ccccc2)[C@@H]1CO | 5 | -1
Cc1onc(-c2c(Cl)cccc2Cl)c1C(=O)Nc1ccc(F)c([N+](=O)[O-])c1 | 63* | 42
COc1ccc(Cl)cc1NC(=O)c1cc(S(=O)(=O)N2CCCC2)ccc1F | -4 | 32
COc1ccc2c(c1)c(CN1CCC(C(=O)NCCN(C)Cc3ccccc3)CC1)cn2C | 8 | 3
CC(=O)NC(c1ccccc1Cl)c1cc(Cl)c2cccnc2c1O (stereo not drawn) | 95* | 8
Cc1ccc(OCC(=O)Nc2ccc(N3CCCC3)cc2)cc1C | 99* | 4
O=C(NCc1ccc(F)cc1)N1CCC2(CC1)Nc1cc(F)ccc1-n1cccc12 | 59* | 2
CCOc1ccc(C(=O)Nc2ccc3c(c2)C(=O)N(C)C3=O)cc1Cl | 1 | -7
Cc1cc(C)cc(NC(=O)C2CCN(c3ccncc3)CC2)c1 | -5 | -4
CCOc1cc(/C=C2/C(=O)N(c3ccc(C)c(C)c3)N=C2C)cc(I)c1O | 72* | -16
CCC(C)(C(=O)NC1CCCCC1)N(C)C(=O)C1CCC(=O)N1 (stereo not drawn) | -7 | -1
CCCCC1(CO)C(=O)N(c2ccccc2)N(c2ccccc2)C1=O | nt | -12
COc1cc(/C=C(\C#N)c2[nH]nc(N)c2C#N)ccc1O | 54*! | 10
O=C(c1ccccc1Br)N1CCC(c2nnc(-c3ccc(F)cc3)o2)CC1 | -8 | -3
N/C(=N\OS(=O)(=O)c1ccc(Cl)cc1)c1ccccn1 | + | 4
COC(=O)[C@H]1CC=C[C@H]2CCN(Cc3ccc(Cl)c(Cl)c3)C(=O)[C@@H]12 | 68* | -6
COc1cccc(CNC(=O)C(C)C2CCN(S(=O)(=O)c3cccs3)CC2)c1 (stereo not drawn) | -5 | -3
Cc1cccc(C)c1Nc1c(-c2ccccn2)nc2ncccn12 | 100* | 1
O=C(Nc1cccc(Cl)c1)N1CCC2(CC1)Nc1ccccc1-n1cccc12 | 24 | -1
CCOc1ccc(C2=Nn3c(nnc3-c3cccnc3)SC2)cc1Cl | 4 | -2
CNC(=O)N1CCCC(c2cccc(C(=O)NCc3cccs3)c2)C1 (stereo not drawn) | -6 | 2
CCOc1ccc(S(=O)(=O)N=C2C=CC(=O)C(Br)=C2)cc1 | 73* | -5
Oc1cccc(C=Nc2c(-c3ccco3)nc3ccccn23)c1 | 49 | 8
Clc1ccc(-c2csc(Nc3ccc4c(c3)OCO4)n2)cc1 | -5 | -7
SMILES | mHTT CaM bind | Pf apPOL inh
O=C(c1cccc(F)c1)N1CCC(c2cnn(-c3ccc(F)cc3)c2)CC1 | -5 | -4
Cc1ccc(-n2ncc3c(NCCO)nc(N4CCN(C(=O)c5ccco5)CC4)nc32)cc1 | 17 | -4
CCCC(=O)NC(c1ccc(C)cc1)c1cc(Cl)c2cccnc2c1O (stereo not drawn) | 29 | -1
N#CC1=C(N)C(C#N)(C#N)C(c2ccccc2)C2CCCC=C12 (stereo not drawn) | 18 | 1
CC(=O)Nc1ccc(NC2=CC(=NS(=O)(=O)c3ccc(C)cc3)c3ccccc3C2=O)cc1 | 39 | -1
COC1=CS(=O)(=O)c2cc([N+](=O)[O-])cc([N+](=O)[O-])c21 | 2 | -2
O=[N+]([O-])c1ccc(N2CCCCCC2)nc1 | 5 | 99*
Cn1c(=O)n(Cc2ccccc2Cl)c2ccccc21 | 3 | -2
CC(=O)N1CCc2cc(S(=O)(=O)NCc3cccnc3)ccc21 | -4 | -9
CN(CC(=O)N1CCOCC1)S(=O)(=O)c1ccc2[nH]c3c(c2c1)CCCC3 | 12 | -6
Cn1nc(C(=O)NCc2ccccc2)c2c1CCN(C(=O)c1ccccc1)C2 | 36 | 1
NS(=O)(=O)c1ccc(NC(=O)CCCc2ccccc2)cc1 | 20 | -4
Fc1ccc(NC/C=C/c2ccco2)cc1Cl | 91* | -2
COc1ccccc1NS(=O)(=O)c1ccc2[nH]c(=O)sc2c1 | -2 | 0
Cc1ccccc1C(=O)NC1CCc2[nH]c3ccc(Br)cc3c2C1 (stereo not drawn) | 100* | 0
CCCCOc1ccc(C(=O)N(c2ccc(C)c(Cl)c2)C2C=CS(=O)(=O)C2)cc1 (stereo not drawn) | 64* | -2
CCOc1ccc(C2Oc3c(cc(Br)cc3OC)C=C2[N+](=O)[O-])cc1OC (stereo not drawn) | 38 | -9
COCC(C)(O)CNC(C)=O (stereo not drawn) | -1 | 1
COc1ccc(Cl)cc1NC(=O)N1CC2CCCN2c2ccccc21 (stereo not drawn) | 74* | -3
CCC(=O)NC(c1ccc(C)cc1)c1cc([N+](=O)[O-])c2cccnc2c1O (stereo not drawn) | 100* | -5
CCCC(=O)N1CCCC(c2ccnc(Nc3cccc(F)c3)n2)C1 (stereo not drawn) | 62* | -1
Cc1ccc(-n2cc3c(c2-c2ccccc2)c(=O)n(C)c(=O)n3C)cc1 | 22 | 5
CC(C)N1C(=O)/C(=C\c2nc3ccccc3c(=O)n2-c2ccc([N+](=O)[O-])cc2)c2ccccc21 | 61* | -6
CCOc1cc(C2C(=C(O)c3ccc(C)cc3)C(=O)C(=O)N2CCOC)ccc1O (stereo not drawn) | -2 | -2
O=C1/C(=C/c2ccc(Br)cc2)Sc2ccccc21 | 7 | 1
SMILES | mHTT CaM bind | Pf apPOL inh
CN(C)CCCN(C(=O)c1cccc(C(F)(F)F)c1)c1nc2ccc(F)cc2s1 | 55* | -9
N#CC1=C(N)SC(N)=C(C#N)C12C(=O)Nc1ccccc12 | 4 | -11
CCOc1ccc(N=C(C)C2=C(O)c3ccccc3C2=O)cc1 | 5 | -8
Cn1nc(C(=O)NCc2ccccc2)c2c1CCN(C(=O)c1ccc(Cl)cc1)C2 | 0 | -3
CC1=NS(=O)(=O)c2cccnc2N1c1ccc(Cl)c(C)c1 | 0 | -2
COc1ccc(Br)cc1[C@H]1[C@@H]2C=CCC[C@@]2(C)C(=O)N1Cc1ccccc1 | 90* | 13
COc1ccc2oc(=Nc3ccccc3F)c(C(=O)NC(C)=O)cc2c1 | 4 | 92*
CSc1ccc(CNC(=O)C2CCN(c3cc(=O)n(C)c(=O)n3C)CC2)cc1 | 35 | 4
C[N+]1(CC(O)COC23CC4CC(CC(C4)C2)C3)CCOCC1 (stereo not drawn) | 0 | 1
O=C1CCC[C@@H]2C[C@@]3(C[C@@H]4CCN1[C@H]24)Nc1cc(Cl)ccc1NC3=NC1CCCCC1 | 30 | -2
